Activity calls are given as the source filed them. Rule for the calls: active = hit-call score of the fitted dose curve at least 0.9, where 1 is the maximum; inactive = score below 0.9.
Assay: IUF_NPC2c_oligodendrocyte_migration_120hr: Leibniz Research Institute for Environmental Medicine (IUF) 120-hour Neural Progenitor Cell Migration Assay for Oligodendrocyte Migration (NPC2c) (AID 2284297)
Procedure: IUF_NPC2-5 is a cell-based, multiplexed assay that uses hNPC, a human primary neural progenitor cells, with measurements taken at 72 or 120 hours after chemical dosing in a 96-well plate. Human neural progenitor cells (hNPC) are generated from human fetal brain cortex at gestational week (GW) 16-19. In the neural progenitor cell migration and differentiation assay (NPC2-5), hNPCs grown as spheres are plated on an extracellular matrix and migrate and differentiate out of the sphere core. The processes radial glia migration, neuronal and oligodendrocyte migration as well as neuronal differentiation, neuronal morphology and oligodendrocyte differentiation are studied using automated phase contrast imaging and automated fluorescence imaging in combination with high content image analysis. In parallel, the cell viability is assessed using an alamar blue viability assay and the cytotoxicity using a lactate dehydrogenase dependent membrane integrity assay.IUF_NPC2b_oligodendrocyte_migration_120hr is one of 12 assay components measured from the IUF_NPC2-5 assay. Oligodendrocyte migration distance at 120 hr is the mean distance of all oligodendrocytes from the edge of the sphere core to each individual oligodendrocyte (see IUF_NPC5_oligodendrocyte_differentiation_120hr). Oligodendrocyte migration is normalized to radial glia migration distance at 120 hr.Data from the IUF_NPC2c_oligodendrocyte_migration_120hr component was analyzed at the endpoint IUF_NPC2c_oligodendrocyte_migration_120hr in the positive analysis fitting direction relative to DMSO as the negative control and baseline of activity. Using a type of migration reporter, gain or loss-of-signal activity can be used to understand developmental effects.
Culture protocol: After the cell expansion period the cells are cultured for up to four weeks in which they are passaged every week as described in 3.6. Between one to three days after passaging spheres at a size of 0.3 mm are picked for the test method. For the assessment of neural progenitor cell migration and differentiation, the spheres are plated on poly-D-lysine/laminin coated 96-well flat bottom plates in differentiation medium (N2) to initiate migration and differentiation. Thereby one 0.3 mm big sphere is plated in the middle of a well. The differentiation medium consists of DMEM and Ham's F12 at a ratio of 3 to 1 supplemented with 1% N2 and 1% penicillin and streptomycin. Within 5 days NPCs radially migrate out of the sphere core and differentiate into radial glia cells (nestin positive), neurons (TUBB3 positive), oligodendrocytes (O4 positive) and astrocytes (GFAP positive). Cultivation during the test method is performed at 37C and 5% CO2 at a ph of 7.2-7.6.Exposure: 0.3 mm big hNPC are plated in the already prepared test conditions. Exposure starts at day 0 of differentiation and is continued over five days of differentiation until the experiment is terminated. Cells are fed with fresh medium at day 3 of differentiation. Therefore, half of the test condition solution (e.g. solvent control or compound dilution) is replaced by freshly prepared test condition solution.Test Method: Migration distance and cytotoxicity is determined after 72 hours based on brightfield images of each well. The assay is terminated by the assessment of cell viability and cytotoxicity as well as cell fixation after 120 h. Immunocytochemistry is performed for Hoechst positive nuclei, TUBB3 positive neurons and O4 positive oligodendrocytes. On the ICC images, migration after 120 hours, neuronal and oligodendrocyte number, neuronal morphology and neuron/oligodendrocyte specific migration is assessed. immunocytochemical staining (ICC) generates an image for each sphere. The plates are scanned using an automated high content imaging device and all nuclei and their positions are determined automatically based on their intensity and size. Images are imported to the Omnisphero software to run the image analysis that measures the following endpoints. […]

With CC(C)(C)C(O)(CCc1ccc(Cl)cc1)Cn1cncn1 (stereo not given) as the molecule, how does the outcome read?
Its outcome is “inactive”.

For CCC[CH2][Sn]([Cl])([CH2]CCC)[CH2]CCC, which AC50 is on record?
The AC50 was 325 nM (active).

For [O-][Cl+]O, which outcome is on record?
The outcome was “inactive”.

Which outcome does the source give for O=P(OCCCl)(OCCCl)OCCCl here?
Its outcome is “inactive”.

For COP(=S)(OC)SCN1C(=O)c2ccccc2C1=O, which outcome is on record?
The outcome was “inactive”.

With COC(=O)Nc1nc2ccccc2[nH]1 as the molecule, how does the outcome read?
Its outcome is “inactive”.

For CNC(=O)Oc1cccc2c1OC(C)(C)C2, which outcome is on record?
Its outcome is “inactive”.

For CCCCOC(=O)c1ccccc1C(=O)OCc1ccccc1, which outcome is on record?
Its outcome is “inactive”.

For CC(C)COC(=O)c1ccccc1C(=O)OCC(C)C, which outcome is on record?
Its outcome is “inactive”.

For OCCOCCO, which outcome is on record?
Its outcome is “inactive”.
